Compound activity deposited in PubChem by National Center for Advancing Translational Sciences (NCATS).
This is a sample that favours compounds with a hit; in the whole collection about 5.2% have one here.
Tau ThT inhib: qHTS for Inhibitors of Tau Fibril Formation, Thioflavin T Binding | Microtubule-associated protein tau (Homo sapiens), P10636 | AID 1460, 2008 | recombinant tau K18 P301L, heparin-induced fibrillization, ThT fluorescence | actives 2.1% (n = 270,000) | Potency, µM (doses to about 57.4 µM), for the others: at the top dose activity, negative = inhibition, most hits filed as inhibitors; further: potency means the concentration at half of the fitted maximal effect; nearly all actives have a fitted effect of over 55% in size
Target sequence (P10636 561-689 P618L limits assumed): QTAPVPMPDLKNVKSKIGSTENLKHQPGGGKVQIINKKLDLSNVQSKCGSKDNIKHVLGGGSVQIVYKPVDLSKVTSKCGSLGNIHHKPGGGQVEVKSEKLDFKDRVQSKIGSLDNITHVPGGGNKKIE
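In this qHTS, human K18 P301L tau is incubated with compound and heparin for 6 hr at 37 C, and Thioflavin T fluorescence then reports fibril load.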
FBPA coupling cs: qHTS Assay for Inhibitors of Fructose-1,6-bisphosphate Aldolase from Giardia Lamblia: Coupling assay counterscreen; coupling enzyme system counterscreen, AmpLite Red fluorescence; activity change, negative = inhibition, % at 58.2 µM, hits read low; actives 0.67% (n = 290,000); AID 2472, 2010; in the data active means activity change below about -30%
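Final compound at 57.5 uM, incubated 10 min at RT with coupling enzyme reagent (glyceraldehyde-3-phosphate), then 20 min with substrate and AmpLite Red detection. Fluorescence read at 525/598 nm; tests interference with the coupling assay, not aldolase inhibition.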
Tau fluor counter: Counterscreen qHTS for Inhibitors of Tau Fibril Formation, Fluorescence Polarization. actives 0.93% (n = 280,000). Potency, µM (top dose mostly 57.7 µM), for the others: at the highest dose activity change, negative = decrease. AID 1463, 2008. tau K18 P301L (four-repeat tau fragment) Alexa594 fluorescence, heparin fibrillization; further: potency means the concentration at half of the fitted maximal effect; nearly all actives have a fitted effect of over 55% in size
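Human K18 P301L tau (15 uM unlabeled plus 0.24 uM Alexa 594-labeled, final) in 100 mM sodium acetate pH 7 was mixed with compound and 20 uM heparin and incubated 6 hr at 37 C.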
Tau FP inhib: qHTS for Inhibitors of Tau Fibril Formation, Fluorescence Polarization. K18 P301L tau heparin fibrillization, Alexa594 FP, 6 h. Potency, µM (doses to about 57.7 µM), for the others: at the top dose activity, negative = inhibition, actives largely listed as inhibitors. actives 0.39% (n = 280,000); further: potency means the concentration at half of the fitted maximal effect; nearly all actives have a fitted effect of over 55% in size
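Steps: dispense K18 P301L tau (15 uM plus 0.24 uM Alexa 594 tracer, final) in pH 7 sodium acetate; add compound; add heparin (20 uM final); incubate 6 hr, 37 C; add ThT (30 uM final); after 1 hr ambient, read FP.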
Sfp inh: qHTS Assay for Inhibitors of Bacillus subtilis Sfp phosphopantetheinyl transferase (PPTase); Biochemical Sfp PPTase activity, qHTS; Potency, µM, inactives show largest response in the series, negative = inhibition, most hits filed as inhibitors; AID 1490, 2009; actives 3.5% (n = 310,000);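 further: the enzyme is Sfp with the accession as filed and its product quenches rhodamine fluorescence; potency means the concentration at half of the fitted maximal effect; 0% = enzyme reaction without inhibitor and -100% = no enzyme wells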
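Compounds were incubated with enzyme (final 15 nM) for 15 min at room temperature before substrate addition started the reaction. Fluorescence at 525 nm excitation, 598 nm emission was recorded immediately and after 30 minutes.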
Sfp inh conf: Confirmation qHTS Assay for Inhibitors of Bacillus subtilis Sfp phosphopantetheinyl transferase (PPTase); Sfp PPTase enzymatic assay, qHTS titration; Potency, µM (doses to about 114 µM), for inactives: at the top dose activity change, negative = inhibition, actives largely listed as inhibitors; shares compounds with Sfp inh; actives 79% (n = 380); AID 2701, 2010;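 further: potency means the concentration at half of the fitted maximal effect; plate controls were uninhibited Sfp reaction for no effect and no enzyme control for full effect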
Target sequence (Q9F4F7 whole entry, looked up): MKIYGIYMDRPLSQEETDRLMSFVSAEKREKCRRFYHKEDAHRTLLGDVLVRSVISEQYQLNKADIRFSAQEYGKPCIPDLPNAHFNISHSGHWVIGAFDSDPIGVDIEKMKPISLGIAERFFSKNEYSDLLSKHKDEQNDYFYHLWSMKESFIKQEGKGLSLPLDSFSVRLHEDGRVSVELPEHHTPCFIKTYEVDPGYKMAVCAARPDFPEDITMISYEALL
Sfp gel assay: Gel-Based Assay for Inhibitors of Bacillus subtilis Sfp phosphopantetheinyl transferase (PPTase); actives 20% (n = 210); Potency, µM, hits mostly inhibitors; purified Sfp, gel-based phosphopantetheinylation read-out; shares compounds with Sfp inh;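 active means potency below 100 µM; inconclusive means dose-dependent response but potency above 100 µM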;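 further: band intensities scaled against SCH202676 control wells before curve fitting; potency is an IC50 for inhibitors of Sfp transfer activity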
* hit, by the source's call; i = inactive; ? = inconclusive; · = no result shown; [ ] = dose if it differs, or a comment. Unless noted, the call rests on the fitted dose curve; in most records, active means well fitted curve in the direction sought with a large enough effect; inconclusive means small, poorly fitted or top-dose-only effect, or another doubt; inactive means no such curve, though single readings can be large; an effect the other way counts as inactive or inconclusive. Unless noted, on the % scale 0 is the no-effect control and ±100 the full control effect.

SMILES | Tau ThT inhib | FBPA coupling cs | Tau fluor counter | Tau FP inhib | Sfp inh | Sfp inh conf | Sfp gel assay
CC1(C)OC(C(O)(c2cccc3c2oc2ccccc23)c2cccc3c2oc2ccccc23)C(C(O)(c2cccc3c2oc2ccccc23)c2cccc3c2oc2ccccc23)O1 (stereo not drawn) | -1.4%[11.5 µM] | 1.0 | 1.5%[11.6 µM] | -15.6%[11.6 µM] | -5.9% | · | ·
CC(=O)Oc1oc(-c2ccccc2)nc1/C=N/c1ccccn1 | 8.6% | -1.0 | 10.6% | 3.4% | ? | · | ·
N[C@@H](Cc1ccc(O)c(O)c1)C(=O)O | · | -0.7 | · | · | 39.8µM* | -6.4%[53.7 µM] | ?
Cc1ccc(O)c(NC(=O)CCSc2nc(-c3ccco3)cc(C(F)(F)F)n2)c1 | ? | · | ? | -7.3% | · | · | ·
Cc1c(C(=O)OCC2CCCO2)[nH]c2c1C(=O)CC(c1ccco1)C2 (stereo not drawn) | ? | -0.6 | -9.0% | -7.1% | 15.8µM* | 37.3µM* | i
Cn1ccnc1C(O)c1cc(C(C)(C)C)c(O)c(C(C)(C)C)c1 (stereo not drawn) | ? | -1.4 | 0.3% | -3.8% | 44.7µM* | 46.9µM* | ·
CCOC(=O)Cc1nnc(NC(=O)c2ncn[nH]2)s1 | 1.1% | -0.6 | 4.3% | -4.1% | 14.1µM* | -3.8% | i
COc1ccccc1NC(=O)CSc1nnc(-c2ccccn2)n1Cc1ccco1 | -6.1% | -0.6 | -10.9% | -9.0% | 4.47µM* | 59.1µM* | i
NC(=O)CSc1nc2scc(-c3ccco3)c2c(=O)n1-c1ccccc1 | ? | 3.4 | -25.0% | ? | 6.31µM* | 14.8µM* | ·
CCCC12CN3CC(CCC)(CN(C1)C3c1ccc(OCc3ccccc3)cc1)C2=O (stereo not drawn) | -13.0% | · | -7.9% | -3.6% | · | · | ·
CCOC(=O)c1cnc(N2CCN(c3ccc(C)cc3C)CC2)c2ccccc12 | -16.4% | · | -8.9% | 1.6% | · | · | ·
Oc1cc2c(cc1O)[C@H]1c3ccc(O)c(O)c3OC[C@@]1(O)C2 | 17.8µM* | -9.8 | ? | ? | 3.98µM* | 8.35µM* | 2.06µM*
COc1cccc(CS(=O)(=O)c2nnnn2-c2ccc(F)cc2Br)c1 | -1.5% | 2.7 | 0.3% | 2.7% | -2.7% | · | ·
c1ccc(OCc2nnc3n2N=C(c2ccccc2)CS3)cc1 | ? | -10.8 | -16.7% | -5.7% | 15.8µM* | 16.7µM* | ·
Clc1ccccc1-c1nn2c(-c3ccncc3)nnc2s1 | -10.6% | 6.2 | -2.8% | -5.5% | 15.8µM* | 13.2µM* | ·
COc1ccccc1C1=Nn2c(COc3ccccc3)nnc2SC1 | ? | 1.4 | -27.1% | ? | 14.1µM* | 10.5µM* | ·
CCCCCOC(=O)Nc1nc(=O)n(C2O[C@H](C)[C@@H](O)[C@@H]2O)cc1F (stereo partly drawn) | · | · | · | · | 12.6% | · | ·
COc1cc(C(=S)N2CCOCC2)ccc1OS(=O)(=O)c1ccc(Cl)cc1 | · | -0.4 | · | · | -5.4% | · | ·
O=C(CSc1nc2scc(-c3ccco3)c2c(=O)n1-c1ccccc1)NCC1CCCO1 (stereo not drawn) | ? | 2.9 | -8.0% | -1.1% | 1.26µM* | 41.8µM* | ·
CCOc1ccc(CN2CCC(Cc3ccccc3)CC2)cc1 | · | -1.3 | · | · | 0.7% | · | ·
S=C(Nc1cccc(Cl)c1)Nc1cccc2cnccc12 | 2.6% | 3.5 | 3.9% | 6.8% | 1.41µM* | 13.2µM* | ?
COC(=O)CCCOc1ccc(Cl)cc1Cl | -0.8% | 1.4 | -14.0% | ? | -3.0% | · | ·
